Most compounds without a hit are left out; they make up all but 6.2% or so of the library.
Marburg entry inh = inhibitors of Marburg virus binding or cell entry | actives 1.8% (n = 300,000) | Marburg virus pseudotyped entry inhibition, cell reporter | Potency, µM (series often up to 37.8 µM), usual class: inhibitors | AID 540276; calls by dose curve; tested in HEK293 cells
HCMV inh = blocks human cytomegalovirus replication. HFF cells, HCMV-luciferase reporter, 72 h; hits give low values. activity change, negative = inhibition, % at 57.5 µM. actives 4.5% (n = 410,000). AID 1259415; in the data active means activity change below about -60%; inconclusive means no clear call, values can overlap the other calls; inactive means above about -39%
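Screen run at 2 compound doses on HFFs infected with reporter HCMV, MOI 1 PFU/cell. Luciferase activity from cell lysates at 72 h post infection gave inhibition relative to buffer-only and Salinomycin wells.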
LASV entry inh = blocks Lassa virus binding to or entry into cells; Lassa virus pseudotype entry inhibition, cell reporter; Potency, µM (doses to about 37.9 µM), hits mostly inhibitors; actives 1.2% (n = 300,000); AID 540256; calls by dose curve; tested in HEK293 cells; further: nearly all actives have a fitted effect of over 50% in size
FMDV inh = foot and mouth disease virus antiviral activity; FMDV antiviral cell-based qHTS; Potency, µM (highest dose often 57.9 µM), usual class: inhibitors; actives 1.2% (n = 410,000); AID 1159524; calls by dose curve; tested in HEK293T cells; further: read-out not given here; nearly all actives have a fitted effect of over 45% in size
Each line names hits and unclear results; the compound was inactive in the other large screens.

Cc1ccn2c(=O)nc(SCC(=O)c3ccccc3)nc2c1	LASV entry inh inconclusive
Cc1ccc(CNC(=O)c2nc(SCc3ccccc3C)ncc2Cl)cc1	FMDV inh inconclusive
CN(CC(=O)Nc1cccc(F)c1)C(=O)c1cccc(S(=O)(=O)N2CCN(c3ccccc3)CC2)c1	Marburg entry inh inconclusive, HCMV inh -76.7, FMDV inh inconclusive
FC(F)(F)c1cccc(/C=N/NC(=S)NC2CCCCC2)c1	Marburg entry inh inconclusive, HCMV inh -95, LASV entry inh inconclusive
O=C(CSc1nnc(-c2ccco2)n1Cc1ccccc1)c1ccc(F)cc1	none
CC(C(O)c1ccc(O)cc1)N1CCC(Cc2ccccc2)CC1 (stereo not drawn)	Marburg entry inh 21µM, HCMV inh inconclusive, LASV entry inh 23µM, FMDV inh inconclusive
O=C(c1cnn(C(=O)COc2ccc(Cl)cc2)c1)c1ccccc1O	Marburg entry inh inconclusive, HCMV inh inconclusive
CC(=O)/C(=N\Nc1ccc(Cl)cc1Cl)Sc1nnc(-c2ccccc2)n1-c1ccccc1	none
CCn1c(=O)cc(OCC(=O)Nc2nc(C)cs2)c2ccccc21	none (no result: Marburg entry inh, LASV entry inh)
O=C(Nc1ccc(C(=O)N2CCOCC2)cc1)c1ccccc1[N+](=O)[O-]	none
CN1CCN(C2=Cc3ccccc3Sc3cc(F)ccc32)CC1	Marburg entry inh inconclusive
O=C(NCc1ccc2c(c1)OCO2)C1CCC(CNc2c(N3CCCC3)c(=O)c2=O)CC1 (stereo not drawn)	HCMV inh -84 (no result: LASV entry inh)
O=C(NCCc1ccccc1)C(=O)NCC1(c2ccccc2)CCCC1	none
COc1ccccc1Oc1cn[nH]c1-c1ccc(O)cc1O	HCMV inh -66.2 (no result: Marburg entry inh, LASV entry inh)
CCN(CC)CCN(C(=O)/C=C/c1cccs1)c1nc2ccc(OC)cc2s1	none (no result: Marburg entry inh, LASV entry inh)
COc1cc2cc(CNc3ccccc3)c(=O)n(CC(=O)Nc3ccc(C)c(Cl)c3)c2cc1OC	none (no result: Marburg entry inh)
COc1ccc(-c2nnc(NC(=O)c3ccc(S(=O)(=O)N4COCC4(C)C)cc3)o2)cc1	Marburg entry inh inconclusive, HCMV inh -62.5, LASV entry inh inconclusive
COc1ccc(O)c(/C=N/NC(=O)c2ccc(OCc3cccc(Br)c3)cc2)c1	Marburg entry inh inconclusive, HCMV inh -97, LASV entry inh inconclusive
CC(OC(=O)Cc1ccc(Br)cc1)C(=O)NC1CCCC1 (stereo not drawn)	none
CC(NC(=O)COC(=O)CN1C(=O)C2CCCCC2C1=O)c1ccccc1 (stereo not drawn)	none
COc1ccccc1C1NC(=O)NC(C)=C1C(=O)Nc1cccc(C)c1C (stereo not drawn)	none (no result: Marburg entry inh, LASV entry inh)
NC(=O)c1ccsc1NC(=O)COC(=O)/C=C/c1ccccc1	FMDV inh inconclusive
CCCCn1c(SCc2ccc(Cl)cc2)nc2c1c(=O)[nH]c(=O)n2C	Marburg entry inh inconclusive, LASV entry inh inconclusive, FMDV inh 35µM
O=C1CN=C(c2ccc(Br)cc2)c2c(sc3c2CCCC3)N1CCN1CCCCC1	HCMV inh -96.7, FMDV inh inconclusive (no result: Marburg entry inh, LASV entry inh)
CN1CCCC1CCNc1ccc2c(=O)c3ccccc3oc2c1 (stereo not drawn)	none (no result: Marburg entry inh, LASV entry inh)
O=[N+]([O-])c1ccc(S(=O)(=O)N(CC(O)CN2CCCCC2)c2ccccc2)cc1 (stereo not drawn)	none (no result: LASV entry inh)
COc1ccc(N2CCN(C(=O)C(CC(C)C)NS(=O)(=O)c3ccc4nc(C)sc4c3)CC2)cc1 (stereo not drawn)	none
CC(O)C(O)C(O)C(O)/C=N/NC(=O)c1ccccc1 (stereo not drawn)	none
Cc1cccc(CCNC(=O)C2CCCN(c3ncnc4c3nc3n4CCCCC3)C2)c1 (stereo not drawn)	Marburg entry inh inconclusive, HCMV inh inconclusive, LASV entry inh inconclusive
CC(C)C[C@H]1CN([C@@H](CC(C)C)CN2CCC[C@@H]2CN2C(=S)NC[C@@H]2Cc2ccc(O)cc2)C(=S)N1CCc1ccccc1	none (no result: Marburg entry inh, LASV entry inh)
O=C(CCN1C(=O)C2CCCCC2C1=O)Nc1nc2ccc(F)cc2s1 (stereo not drawn)	Marburg entry inh inconclusive, LASV entry inh 11.2µM
Cc1cc(NC(=O)c2ccc(C)s2)n(-c2nc3ccccc3[nH]2)n1	HCMV inh -74.3
S=C1SCN(Cc2cccs2)CN1Cc1cccs1	HCMV inh inconclusive (no result: Marburg entry inh, LASV entry inh)
COc1cccc2c1C(=O)c1c(O)c3c(c(O)c1C2=O)CC(O)(C(C)=NO)CC3OC1CC(N)C(O)C(C)O1 (stereo not drawn)	Marburg entry inh inconclusive, HCMV inh -100, LASV entry inh inconclusive
COc1cc(OC)cc(C(=O)N2CCN(C(=O)c3cccnc3)CC2)c1	none (no result: Marburg entry inh, LASV entry inh)
CC(C)CC(NC(=O)OCc1ccccc1)C(=O)NC(Cc1ccccc1)C(=O)CCl (stereo not drawn)	Marburg entry inh inconclusive, LASV entry inh inconclusive, FMDV inh 25µM
O=C(NNc1c2ccccc2nc2ccccc12)c1cccc(O)c1	Marburg entry inh inconclusive, HCMV inh -61
Cc1occc1-c1nnc(SCC(=O)c2ccc(F)cc2)n1Cc1ccco1	none
CSc1nnc2c(n1)OC(C)N(C(=O)c1ccccc1)c1ccccc1-2 (stereo not drawn)	none
Cc1ccc(C(=O)N(Cc2nc3ccccc3c(=O)[nH]2)C2CCCC2)cc1	Marburg entry inh inconclusive, LASV entry inh inconclusive, FMDV inh inconclusive
Cc1cccc(-n2[nH]c3c4c(ccc3c2=O)C(=O)c2ccccc2C4=O)c1	none
CN(CC(=O)Nc1ccc(F)cc1)C(=O)c1ccncc1	HCMV inh -72.5
CCCCNc1ccc(C(CC(N)=O)NC(=O)Cc2cccc3ccccc23)cc1[N+](=O)[O-] (stereo not drawn)	none (no result: Marburg entry inh, LASV entry inh)
CC(C)CN1CCNC(=O)C1CC(=O)NCCc1ccc(C(F)(F)F)cc1 (stereo not drawn)	HCMV inh -101
C=CCOc1ccccc1CNc1ccc2[nH]c(=O)[nH]c2c1	FMDV inh inconclusive
CC1(C)Cc2c(sc(NC(=O)c3ccccc3)c2C(=O)O)CO1	Marburg entry inh inconclusive, LASV entry inh inconclusive
O=C(CCl)c1ccc(Cc2ncc(C(F)(F)F)cc2Cl)s1	FMDV inh 25µM
CCCCc1ccc(C2C3=C(CC(C)(C)CC3=O)NC3=C2C(=O)c2ccccc23)cc1 (stereo not drawn)	Marburg entry inh inconclusive, HCMV inh -86, LASV entry inh inconclusive
CCOC(=O)c1sc2nc(C)nc(NCc3ccccc3OC)c2c1C	Marburg entry inh inconclusive, HCMV inh -73, FMDV inh inconclusive
Oc1ccc(C[C@H]2CN([C@@H](Cc3ccccc3)CN3CCCC3CN3C(=S)NC[C@@H]3Cc3ccccc3)C(=S)N2CC2CCCCC2)cc1 (stereo partly drawn)	HCMV inh inconclusive (no result: Marburg entry inh, LASV entry inh)
Cc1cc(S(=O)(=O)N2CCCC2C(=O)N2CCOCC2)c(C)cc1Cl (stereo not drawn)	none
Oc1ccc(C[C@H]2CN([C@@H](Cc3ccc(O)cc3)CN3CCC[C@@H]3CN3C(=S)NC[C@@H]3Cc3ccccc3)C(=S)N2CC2CCCCCC2)cc1	HCMV inh -97.2 (no result: Marburg entry inh, LASV entry inh)
Cc1cccc2sc(N(CCN(C)C)C(=O)/C=C/c3cccs3)nc12	Marburg entry inh inconclusive, HCMV inh -77, LASV entry inh inconclusive, FMDV inh inconclusive
CCOC(=O)c1cnc(SCc2nc(N)nc(Nc3ccc(C)cc3)n2)nc1N	HCMV inh -88, LASV entry inh inconclusive, FMDV inh inconclusive
COc1ccc(/C=C2\N=C(SC)N(c3ccccc3OC)C2=O)cc1	HCMV inh -96, FMDV inh inconclusive (no result: Marburg entry inh, LASV entry inh)
Cc1cc2c(cc1Cl)N(C(=O)Nc1ccc(Oc3cccnc3C)nc1)CC2	Marburg entry inh inconclusive, LASV entry inh 12µM (no result: HCMV inh, FMDV inh)
O=C(NCc1cccnc1)c1ccc(-c2cc3ccccc3oc2=O)cc1	HCMV inh -66 (no result: Marburg entry inh, LASV entry inh)
Cc1ccc(S(=O)(=O)N2C[C@H]3n4c(=O)ccc(=O)n4C[C@H](OC(=O)Nc4cccs4)[C@@]3(O)C2)cc1	FMDV inh inconclusive (no result: Marburg entry inh, LASV entry inh)

High-throughput results from PubChem BioAssay.
